Experimental findings from PubChem BioAssay AID1794808 (University of Kansas High Throughput Screening Laboratory, 2022) are described below.

What is called inhibition is the change of the read-out against control, counted positive when it falls.

About 520 (0.25%) of roughly 210,000 compounds were called active. This excerpt belongs to a sample that is enriched for actives. Unmarked numbers belong to inactive results. No stated cut-off is given here; in the data, active means inhibition above about 50%; inactive means the rest.

The test system of the test is Plasmodium falciparum apicoplast DNA polymerase (apPOL). As to the kind of experiment: Pf-apPOL inhibitors, biochemical, fluorescence (AID 1794808). The settings on record: Recombinant Pf-apPOL, molecular beacon fluorescence, 1.5 h; at 10 µM; active compounds read high.
As to `CCOc1nn(-c2nc(-c3ccccc3)cc(C(F)(F)F)n2)cc1[N+](=O)[O-]`, the inhibition was 1.6%.

Regarding `Cc1cccc(NC(=O)c2cc3c(CO)cnc(C)c3oc2=Nc2ccc3c(c2)OCO3)c1`, the inhibition is -0.2%.

As for `COc1cc(/C=c2\sc3nc(-c4ccc(Cl)cc4)nn3c2=O)cc(OC)c1OC`, the inhibition is 3.7%.

For `CC(C)(C)C(=O)Oc1ccc(C=Cc2ccccn2)cc1`, the inhibition was -22%.

For the compound `COC(=O)Nc1nc(CC(=O)NCc2ccco2)cs1`, the inhibition is -1.8%.

Take `O=C(Nc1ccccc1[N+](=O)[O-])c1[nH]ncc1[N+](=O)[O-]`: the inhibition was -24.6%.

For `CC1CCCCC1NS(=O)(=O)c1cc(C(=O)Nc2ccc(F)c(F)c2)ccc1F` (stereo unspecified), the inhibition was 37.3%.

As for `CCC(=O)N1CCC(COc2ccccc2C(=O)N2CCCCC2)CC1`, the inhibition is -0.7%.

Take `CCOC(=O)N1CCc2nn(CC(=O)NC(C)CCc3ccccc3)c(=O)cc2C1` (stereo unspecified): the inhibition is -4.2%.

Consider `O=C(NCC(O)c1ccsc1)c1cccc2ccccc12` (stereo unspecified), for which the inhibition is -3.1%.

Take `CCc1c(C)c2ccc(OCC(C)C)cc2oc1=O`: the inhibition was -2.3%.

In the case of `O=C(NCCCNc1ccc([N+](=O)[O-])cc1Cl)c1ccccc1Br`, the inhibition is 4.9%.

In the case of `Cc1cc(C)cc(-c2nc(-c3ccc4c(c3)oc(=O)n4C)no2)c1`, the inhibition was 0.7%.

`Cc1cc(C)c(S(=O)(=O)N2CCC(c3noc(-c4ccc(F)cc4)n3)CC2)c(C)c1`: the inhibition was -5.5%.

Take `CC(C)CNS(=O)(=O)c1ccc2nc(NC(=O)c3ccco3)sc2c1`: the inhibition is 45.1%.

For the compound `CCN(CC)S(=O)(=O)c1ccc(C(=O)Nc2c3c(nn2-c2ccc(C)cc2)CSC3)cc1`, the inhibition is 3.5%.

`COc1cc(Cl)c(NC(=O)C2CCCN(c3nccc(C)n3)C2)c(OC)c1` (stereo unspecified): the inhibition was 2.3%.

With `O=C(Nc1ccc(-c2nc3ccccc3[nH]2)cc1)c1cccc(F)c1`, the inhibition was -15.5%.

Turning to `O=C(NCc1cccc(F)c1)C1CCc2sc(C(=O)N3CCCC3)cc2C1` (stereo unspecified), the inhibition is -2.5%.

As for `Cc1nc(N2CCC(C(N)=O)CC2)nc(NCc2ccco2)c1[N+](=O)[O-]`, the inhibition is -9.6%.

In the case of `Cc1nc(-c2ccncc2)nc2c1CC(=O)N2C1CCCC1`, the inhibition is -7.5%.

On to `Cc1ccc(C2CC(c3ccccc3)Nc3nnnn32)cc1` (stereo unspecified), for which the inhibition is -7%.

On to `Cc1ccccc1-n1nc2c(c1NC(=O)c1c(F)cccc1Cl)CS(=O)(=O)C2`, for which the inhibition is -3.3%.

Regarding `c1ccc(-c2nnc(SCc3nc4ccccc4[nH]3)o2)cc1`, the inhibition is -3%.

Regarding `Cc1cccc(CN2CCCn3nc(C(=O)Nc4ccccc4C)cc3C2=O)c1`, the inhibition was -2.2%.

For the compound `COc1ccc(NS(=O)(=O)c2c(C)cc(C)cc2C)c([N+](=O)[O-])c1`, the inhibition was -4%.

In the case of `CC(C)N1CCN(C(=O)c2csc(N3CCN(c4ccccc4)CC3)n2)CC1`, the inhibition is -6.1%.

On to `Cc1ccc2c(c1)C(=O)C(=O)S2`, for which the inhibition was 53.9% (active).

Turning to `O=C(Cc1ccsc1)N1CCn2cnnc2C1`, the inhibition is 0.2%.

On to `COc1cccc(/C=c2\sc3nc(=O)c(C)nn3c2=O)c1`, for which the inhibition was 1.4%.

Regarding `O=C(CSc1nnc(SCC(=O)NCCSCc2ccco2)s1)NCCSCc1ccco1`, the inhibition is 91.9% (active).

Turning to `Cc1cc(NC(=O)N2CC3CCCN3c3ccccc32)ccc1Br` (stereo unspecified), the inhibition was 0.1%.

`O=C(Nc1cccs1)N1CCN(c2ccc(-c3ccco3)nn2)CC1`: the inhibition is 64.3% (active).

`CCOC(=O)c1ccc(NS(=O)(=O)c2c[nH]c(=O)[nH]c2=O)cc1`: the inhibition was -10.5%.

`COc1ccc(CCNC(=O)C2CC(=O)N(c3ccc(F)c(Cl)c3)C2)cc1OC` (stereo unspecified): the inhibition was 4.9%.

For `O=C(CCCC1=NS(=O)(=O)c2ccccc2N1)Nc1cccc(C(=O)O)c1`, the inhibition is -7.1%.

`O=C(NC1CC1)c1cccc(OCC2CCCN(C(=O)C3CCCCC3)C2)c1` (stereo unspecified): the inhibition is -3.3%.

Consider `COCCNC(=O)NCCCc1ccc(N(C)C)cc1`, for which the inhibition was -1.5%.

Regarding `COc1cc(OC)c(N2C(=O)NC3CC2(C)Oc2ccccc23)cc1Cl` (stereo unspecified), the inhibition is -6.1%.

As for `Cn1c(=O)c2c(-c3ccccc3)n(-c3cccc([N+](=O)[O-])c3)cc2n(C)c1=O`, the inhibition is 0.3%.

As for `O=C1CN(C(=O)c2c(F)cccc2F)C(c2ccccc2)c2cc(F)ccc2N1` (stereo unspecified), the inhibition is -3.5%.

As for `Cc1ccc(C)c(OCC(=O)Nc2ccccc2C(N)=O)c1`, the inhibition was 4.8%.

On to `CC(C)(C)c1ccc(CC(=O)c2ccc(O)cc2O)cc1`, for which the inhibition is -3.9%.

With `O=C(NCCCN1CCOCC1)c1cc2c(=O)oc3ccccc3c2s1`, the inhibition was 1.2%.

Turning to `CC(C)c1cccc(N2C=C(C#N)S(=O)(=O)c3c(F)cccc32)c1`, the inhibition is -0.6%.

Regarding `CCN1C2=C(C(=O)CCC2)C(c2cc(Br)c(O)c(OC)c2)C2=C1CCCC2=O`, the inhibition is 1.1%.

As for `COc1ccc(/C=C2\N=C(c3cc(OC)c(OC)c(OC)c3)OC2=O)cc1`, the inhibition was -0.6%.

On to `O=C(NCCc1ccccc1)C1CCN(CC2CCCCC2)CC1`, for which the inhibition was 12.9%.

`O=Cc1ccc(OCc2ccc(I)cc2)cc1`: the inhibition is -6.6%.

Consider `O=C(Nc1ncc(Cc2cccc(C(F)(F)F)c2)s1)c1ccc(-n2cnnn2)cc1`, for which the inhibition is -2.3%.

As to `COc1ccc(NC(=O)CCC2CCN(c3cc(NC4CC4)ncn3)CC2)cc1`, the inhibition was 0.2%.

As to `CC(=O)N1CCc2ccccc2C1C(=O)NCc1ccc(C)cc1` (stereo unspecified), the inhibition was -0.9%.

In the case of `NC(=O)c1cc2cc(Br)ccc2oc1=Nc1ccc(F)cc1`, the inhibition was 5.9%.

As for `O=C(c1ccncc1)N1CCCC(c2nc(-c3ccc(F)cc3)n[nH]2)C1` (stereo unspecified), the inhibition was 10%.

As to `Cc1ccc(C(=O)N2CCN(c3ccc(F)c(Cl)c3)C(=O)C2C)cc1` (stereo unspecified), the inhibition is 69.1% (active).

`O=C(NCCc1ccccc1)N1CCC(n2c(-c3ccoc3)nc3cccnc32)C1` (stereo unspecified): the inhibition is -2%.

As to `Cc1cc(Cl)ccc1NC(=O)CCc1ccccc1`, the inhibition was 52.8% (active).

`COC(=O)c1ccccc1OC1OC(CO)C(O)C(O)C1NC(C)=O` (stereo unspecified): the inhibition is 1.3%.

For `COc1ccc(-c2cc(=O)n(CCNC(=O)Cn3cnc4ccccc4c3=O)cn2)cc1`, the inhibition was -6.7%.

For `COc1cc(NC(=O)c2cccc([N+](=O)[O-])c2)c(OC)cc1NC(=O)c1ccccc1`, the inhibition was -2.7%.

Regarding `CC1C(=O)N(c2cccc(F)c2)CCN1C(=O)c1ccc(Cl)cc1` (stereo unspecified), the inhibition was -2.7%.
